From PMC12136788 come the findings set out here.

Residue numbers refer to the chain shown, from its start. Whole data set: some 5,800 sequences, median “enrichment r” near 0.68, cut for the highest 2% near 11. The entries come from a sample that favours the highest values as a whole.

First the molecules themselves.
T1: UNK ZnF1-6 (called full-length) (human, UniProt Q9C0B0 30-357)
T1 sequence: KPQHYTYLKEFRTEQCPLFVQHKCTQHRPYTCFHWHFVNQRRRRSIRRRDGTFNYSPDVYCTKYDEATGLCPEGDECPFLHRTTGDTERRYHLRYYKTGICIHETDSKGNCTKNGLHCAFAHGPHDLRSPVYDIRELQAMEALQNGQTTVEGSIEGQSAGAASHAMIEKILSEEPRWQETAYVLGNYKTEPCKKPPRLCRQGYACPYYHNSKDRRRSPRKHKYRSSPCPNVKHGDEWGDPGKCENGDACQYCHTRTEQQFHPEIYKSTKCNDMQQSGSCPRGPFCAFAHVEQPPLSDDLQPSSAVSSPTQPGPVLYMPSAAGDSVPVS

B1: chr9:123379744:123379845:-|3pUTR|ENSG00000119522|msi1|total|mutant (ssRNA)
RNA: GGGAGUUCUACAGUCCGACGAUCGUGUUUCAGCACCGAUUCCAGUUUCGCACCCUGGGCAGACCCCCAGGCCCCAUCCGGGACCGGGCAGAGGAGGUGCUGGCGGCCCCAGGGAAGGAGGGUGUGUACCCCAAGGCCCCCUGGCAACAGAGGAUUGAGCAUCA
B2: chr3:98797553:98797658:-|3pUTR|ENSG00000057019|msi1|total|mutant (ssRNA)
RNA: GGGAGUUCUACAGUCCGACGAUCAUUUCAUUCAUUGAAGAAUCAAUACAUAUUUUGUUUCAAAAUGUUUGAAACAAAAGACACCGAUGGCCGACUUUUAUUAAAACAUAUAUGGAUGUGGAAAGCACAUAUAUUAAUGCAGUCCAACAGAGGAUUGAGCAUCA
B3: chr15:52550718:52550819:-|3pUTR|ENSG00000128989|msi1|FALSE|unique (ssRNA)
RNA: GGGAGUUCUACAGUCCGACGAUCUUUAUAUAAACUUUUUAAAUGUAGAAACUUUUUACUUCCACACUCAGUUUUGGAGACCCUAGAAUAAAAGGCUUCAAUACUCUGCAUUCCAUGCCCUCUGCCACCUGCUUUUUUUUCCCCCAACAGAGGAUUGAGCAUCA
B4: chrX:100674576:100674677:+|3pUTR|ENSG00000102359|msi1|FALSE|bound_elsewhere (ssRNA)
RNA: GGGAGUUCUACAGUCCGACGAUCUUGCAAUCCACACCAAAUCAAUCUUUGAAAACAUUCCUCCAUUCGGUUCAUACAUACAGUAGAAACCACUGUGGCUGCCCUUAAUCCAGUGUGCUUAUAGGAAAUCAGUUAGCAGCUGACCAACAGAGGAUUGAGCAUCA
B5: chr7:7607225:7607326:+|3pUTR|ENSG00000164654|msi1|total|mutant (ssRNA)
RNA: GGGAGUUCUACAGUCCGACGAUCUUUGAGUGAUUUUGAUAUGCUUCACAGAGACAAAUGCUGCCAAAAUAAACAUCGAAGUACCGACAUGAGUUCUGUUCAGCAGGUUGAAAAGUCUGAUUCCGAAAAACUUUCUAAGUUUUGCAACAGAGGAUUGAGCAUCA
B6: chr3:129431351:129431457:-|3pUTR|ENSG00000129071|unk|FALSE|unique (ssRNA)
RNA: GGGAGUUCUACAGUCCGACGAUCACUUCAAAAAAGCUUAAUUAAGUACAACCAACCACCUUUCCAGCCAUAGAGAUUUUAAUUAGCCCAACUAGAAGCCUAGUGUGUGUGCUUUCUUAAUGUGUGUGCCAAUGGUGGAUCUUUCAACAGAGGAUUGAGCAUCA
B7: chr14:44928120:44928223:-|3pUTR|ENSG00000179454|unk|FALSE|unique (ssRNA)
RNA: GGGAGUUCUACAGUCCGACGAUCUAGUACAGCAGGCCUCCCAGUGCUGAUGUAAAUAUUUGAGCAGUGUUUAGUACCAUUCUUAGUGCAUAUUAAUUUUUUUAUAUAUCCUUAUAAUUUUAGUUUUUUAAGAUCUUUGCUUUUCAACAGAGGAUUGAGCAUCA
B8: chr14:44928120:44928223:-|3pUTR|ENSG00000179454|unk|total|mutant (ssRNA)
RNA: B7 RNA with U24C, A25C, U71C, A72C, U83C, A84C, U120C, A121C
B9: chr5:154817497:154817598:+|3pUTR|ENSG00000155506|msi1_unk|FALSE|overlapping (ssRNA)
RNA: GGGAGUUCUACAGUCCGACGAUCUUAUUGAGAGUAUCUGCUUUCCAGGCUGAAGUGAUUCAUUCAUUAUUCUAGUCCUGCUUUAGUCCUUUGUAAUUUGUGGUAAUUAUGCUUUUCUUUUUAAUACAAAAAAAUGUAUAAAAACAACAGAGGAUUGAGCAUCA
B10: chr12:54238554:54238587:-|3pUTR|ENSG00000094916|msi1_unk|FALSE|overlapping (ssRNA)
RNA: GGGAGUUCUACAGUCCGACGAUCGGGAGCACCCAUUUUAAACCUGGAGAGAACCAUGAUGUUUUCUUCUUCAAAUAACAAUCUAGUUUUUUUUCCCCCAGUACUAAAAUUGUAUUGUCUUUCAGACAAUAUAAUUUUUAUUUACAACAGAGGAUUGAGCAUCA
B11: chr10:73916565:73916770:+|3pUTR|ENSG00000122861|msi1|total|mutant (ssRNA)
RNA: GGGAGUUCUACAGUCCGACGAUCCUGGUUGUCAUUUUUGCAGCCGAGUCAUCUCCAUCAGCUGUAAGAAGAGACUGGGAAGACCGGCUCUGCACAGAUGGAUUUGCCUGUGCCACCCACCAGGGCGAACGACAACCGCUUUACCAACAGAGGAUUGAGCAUCA
B12: chr10:72012227:72012328:+|3pUTR|ENSG00000122863|msi1|total|mutant (ssRNA)
RNA: GGGAGUUCUACAGUCCGACGAUCCAAUGGAAGGAGCUUCAGCAGGAGGUCCUUCCCAGAAGGUUGAUUCUUGGCCUGGGUGGCCGAGGAGAUAUCCUGACCCUAAAGUCUUCCAGCCCCGGGUCAUCCUCUCCUAUACCCGGGCAACAGAGGAUUGAGCAUCA
B13: chr1:18907414:18907603:-|3pUTR|ENSG00000169991|msi1|total|mutant (ssRNA)
RNA: GGGAGUUCUACAGUCCGACGAUCCCUUGAUUUCCCUGAUAACUUGAUGUUCUUCCCUCCCUCGCCAGCCAACAACCGAGGCUCCGAGAUCUGUAAUUUCUCUGUGAGAAAGUCUGAAGGGGCCAGGCCUGGUCUCUGCUCCCUCAACAGAGGAUUGAGCAUCA
B14: chr1:42176760:42176861:-|3pUTR|ENSG00000198815|msi1|total|mutant (ssRNA)
RNA: GGGAGUUCUACAGUCCGACGAUCGUCGCUCAGAUGUCCUUUGAAGUGGGAGGGAAUCAAUCCGGGGAUAAUUUCAAAUGGAACCGAGUAUUUUGAUAUUGUUCAUUCAGAGGGUGAUGUGUACAUAUCUAUAUUGUAUAUAUGCAACAGAGGAUUGAGCAUCA

This assay addresses T1, UNK ZnF1-6 (called full-length). Put plainly: nsRBNS (natural sequence RNA bind-n-seq); RBNS binding buffer (assumed for nsRBNS): 25 mM Tris pH 7.5, 150 mM KCl, 3 mM MgCl2, 0.01% Triton X-100, 500 ug/ml BSA, 20 U/ml SUPERase-In, 4 C; UNK is unkempt and MSI1 is Musashi-1; names of the RNAs are library labels; protein concentration not given here; high values mean tight binding.
Molecule B1 registered a binding signal of 0.59 enrichment R. B2 registered a binding signal of 0.53 enrichment R. Molecule B3 yielded a binding signal of 3.77 enrichment R.

In turn, B4 yielded a binding signal of 0.532 enrichment R.

With B5, the binding signal came out at 0.348 enrichment R. Under B6 stands 5.99 enrichment R; under B7, 213 enrichment R; under B8, 7.31 enrichment R.

Molecule B9 registered a binding signal of 1.93 enrichment R. Molecule B10 had a binding signal of 9 enrichment R. Turning to B11, the binding signal was determined as 0.561 enrichment R. Under B12 stands 0.492 enrichment R; under B13, 0.733 enrichment R; under B14, 1.09 enrichment R.
